Assay results published in PubChem BioAssay (NCI).
About 83,000 compounds went through this panel and 20% of them were active in at least one assay; those are over-represented in the sample as a whole.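 Percent growth is the endpoint: 0 to 100 indicates growth inhibition (40 means 60% inhibition), 0 means no net growth, and negative values indicate cell death.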 Active and inactive are the calls of the source.

Test system: ACHN renal
Assay: NCI-60 one-dose screen, 48 h (100 = growth as untreated, 0 = no growth, -100 = all killed)
Details: 10 µM
Protocol: Growth inhibition of the ACHN human tumor cell line is measured as a screen for anti-cancer activity. Cells are grown in 96 well plates and exposed to the test compound for 48 hours. Compounds are tested at a single concentration, which is 10^-5 M for most compounds. The reported endpoint is percent growth (GI% or GIPRCNT), where numbers from 0 - 100% represent growth inhibition, and numbers from -100% - 0 represent cell death. For example, a value of 40 represents 60% growth inhibition. A value of 0 means no net growth occurred over the course of the experiment. A value of -40 indicates 40% of cells at the beginning of the experiment died by the end of the experiment. A value of -100 means all cells are dead at the end of the experiment.
NCI-60 Human Tumor Cell Lines Screen was performed using the standard one-dose NCI protocol, which is described in more detail at https://dtp.cancer.gov/discovery_development/nci-60/default.htm.
Compounds with GIPRCNT values below 10 were considered active. Activity score was based on GIPRCNT using the following formula: […]
Score is 0 for GIPRCNT values of 100 or above, 50 for GIPRCNT values of 0, and 100 for GIPRCNT values of -100.

Structure (SMILES) | growth
O=C1N=NC2=C1c1c3ccccc3c(O)n1CC2 | 99.9% (inactive)
S=C1SCC(c2ccccc2)S1 (stereo not given) | 101% (inactive)
COc1ccc(-n2c(SCc3cc(OC)c(OC)c(OC)c3)nc3ccc(C)cc3c2=O)cc1 | 66.7% (inactive)
Cc1cs/c(=N\NC(=O)c2cc(-c3cc4ccccc4o3)nn2-c2ccccc2)n1-c1ccccc1 | 88.7% (inactive)
O=C(Nc1ccncc1)C(=O)c1cn(S(=O)(=O)c2cc(Cl)cc(Cl)c2)c2ccccc12 | 68.4% (inactive)
N#Cc1ncc(Br)c(NC2CCCCCC2)n1 | 100% (inactive)
O=C(CC(C(=O)c1ccccc1)N1CCOCC1)c1ccccc1 (stereo not given) | 97.3% (inactive)
CC(C)(C)NC/C(=C\c1ccccc1)C(=O)c1ccccc1 | -50.9% (active)
Nc1nc(N)c(NC(=O)CNc2ccc(C(=O)O)cc2)c(N)n1 | 115% (inactive)
Cc1c(Cl)cccc1NC(=O)c1sc2nc3c(cc2c1N)C(=O)CCC3 | 39.4% (inactive)
CC(=O)N1C/C(=C/c2ccc(Cl)cc2)C(=O)/C(=C/c2ccc(Cl)cc2)C1 | -46.1% (active)
O=C(N/N=C\c1cc(Cl)ccc1[N+](=O)[O-])c1ccco1 | 105% (inactive)
COc1cc2cc3c(nc2cc1OC)CCN3Cc1ccc(NC(=O)Nc2cc(C(F)(F)F)cc(C(F)(F)F)c2)cc1 | 69.6% (inactive)
CC12O[C@H](C[C@@H](OC(=O)c3ccccc3)[C@H]1O)n1c3ccccc3c3c4c(c5c6ccccc6n2c5c31)C(=O)NC4=O | 39.4% (inactive)
CC(=O)CSC(C)=O | 97.8% (inactive)
O=C(C[P+](c1ccccc1)(c1ccccc1)c1ccccc1)C[P+](c1ccccc1)(c1ccccc1)c1ccccc1 | -99.4% (active)
O=C1/C(=C\c2ccc(F)cc2)CN(C(=O)c2ccc([N+](=O)[O-])cc2)C/C1=C\c1ccc(F)cc1 | 44.3% (inactive)
CN(C)CCN=c1nc2c(c(N)n1-c1ccccc1)c(=S)n(-c1ccccc1)c(=S)n2-c1ccccc1 | 28.3% (inactive)
C#Cc1ccc(-n2c(/C=C/c3ccc4ccccc4c3)nc3ncccc3c2=O)cc1 | 23.1% (inactive)
O=C(Nc1ccccc1)Nc1cccc(-n2cc(-c3ccncc3)c(-c3ccc(O)c(Cl)c3)n2)c1 | 43.1% (inactive)

Structure (SMILES) | growth
CC1CC(=O)OC(C)C1 (stereo not given) | 110% (inactive)
O=C(Nc1cccc(Br)c1)c1cc(=O)[nH]c2ccccc12 | 98.5% (inactive)
COc1ccc(-c2nc3sccn3c2-c2nc3c([nH]2)C(=O)c2ccccc2C3=O)cc1 | 86.4% (inactive)
O=C1NC(=O)N(Cc2ccccc2)CC1Br (stereo not given) | 70.5% (inactive)
COc1ccc(-c2nc(-c3nc4cc(Cl)c(F)cc4[nH]3)c3ccccn23)cc1 | 79.1% (inactive)
Cn1c([N+](=O)[O-])cnc1/C=C1\Oc2cc(Cl)ccc2C1=O | 6.42% (active)
Cc1ccc(NC(=O)Nc2c(Cl)cccc2Cl)cn1 | 95.5% (inactive)
COc1cc(-c2nc(-c3nnc(-c4ccc(F)c(Cl)c4)o3)c3ccccn23)cc(OC)c1OC | 10.7% (inactive)
COc1cc2nc(Nc3cccc(NC(C)=O)c3)nc(N)c2cc1OC | 102% (inactive)
CN(C)N=Nc1nn(C(=O)Nc2ccc(Cc3ccccc3)cc2)c2ccccc12 | 34.3% (inactive)
COc1cc(Cl)cc(-c2nn(-c3cccc(NC(=O)Nc4ccc(Cl)c(C(F)(F)F)c4)c3)cc2-c2ccncc2)c1 | 8.78% (active)
O=S(=O)(NCCNc1nccc(-c2c(-c3ccc(F)cc3)nc3sccn23)n1)c1ccc2ccccc2c1 | 56.6% (inactive)
ClCCOCCn1cnc2c(Cl)nc(Cl)nc21 | 81.3% (inactive)
CN1CC[C@@H](c2c(O)cc(O)c3c(=O)cc(-c4ccccc4Cl)oc23)[C@@H](O)C1 | -14.1% (active)
CCCCCCCCCCCCCCCCCC(=O)OCCCCCCC | 107% (inactive)
O=C(Nc1cccc(-n2cc(-c3ccncc3)c(-c3ccc(O)c(Cl)c3)n2)c1)c1cc(C(F)(F)F)cc(C(F)(F)F)c1 | 44.8% (inactive)
C[N+](C)(C)c1ncnc2nc[nH]c12 | 91.1% (inactive)
COc1ccc(-c2nn(-c3cccc(NC(=O)Nc4ccc(Cl)c(C(F)(F)F)c4)c3)cc2-c2ccncc2)cc1Cl | 12.6% (inactive)
Cc1ncc(-c2ccoc2)c(NC2CCCCCC2)n1 | 99.6% (inactive)
N=C(N)c1ccc(-c2ccc(-c3cccs3)s2)cc1 | 85.8% (inactive)
